Source: PubChem BioAssay (National Center for Advancing Translational Sciences (NCATS))
A selection: hits, their analogues and other compounds. The true share with any hit is near 2.3%.
ATXN2 expr inh: ATXN2 expression inhibition; HEK-293 ATXN2-luciferase reporter, luminescence, 24 h; 360,000 tested, 0.72% active; Potency, µM (titrated, usually from 57 µM), hits mostly inhibitors; AID 1745845; note: nearly all actives have a fitted effect of over 55% in size
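qHTS (up to 57 uM final) was run with 24 h compound exposure of reporter cells at 37 °C. Each well was multiplexed: SteadyGlo luminescence measured ATXN2-luciferase expression after a fluorogenic Gly-Phe-AFC viability readout (25 uM final).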
TGFb inhibitor: TGF-b pathway inhibition | 410,000 tested, 1.2% active | Potency, µM (top dose mostly 46.1 µM), most hits filed as inhibitors | HepG2 CAGA-GFP TGF-b/SMAD3 reporter, GFP fluorescence, 18 h; TGF-beta stimulated, 500 pg/mL final; note: nearly all actives have a fitted effect of over 65% in size
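Read-out: total well GFP (ex488/em500-530) summed from mean per-cell fluorescence. Cells: HEPG2 CAGA-GFP, 1% FBS DMEM, 18 h at 37 degrees C with 500 pg/mL final TGF-beta. Unstimulated wells served as the full-inhibition control; stimulated DMSO wells = 0%.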
HepG2 viability: counter-screen for TGF-b inhibitors: cytotoxicity in HepG2 cells; HepG2 CAGA-GFP viability, ATP luminescence, 18 h; Potency, µM (highest dose often 46.1 µM), actives largely listed as cytotoxic; 410,000 tested, 0.76% active
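HepG2 CAGA-GFP cells (1000/well, DMEM with 1% FBS) received compound, then TGF-beta at 500 pg/mL final, and were incubated 18 hours at 37 degrees C. Viability was read by CellTiter-Glo luminescence. Media-only wells were set as complete cell-killing and DMSO as no toxicity.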
ATXN viability: viability counter-screen for ATXN expression inhibitors. S2 cells (HEK-293 line with an ATXN2-luciferase reporter) viability, CellTiter-Fluor protease fluorescence, 24 h. Potency, µM (doses to about 56.7 µM), most hits filed as cytotoxic. 400,000 tested, 0.49% active; note: nearly all actives have a fitted effect of over 40% in size
Hits are given with their value; – = inactive; ? = inconclusive; · = not tested or not shown. Calls come from the whole dose curve; as a rule, active = well fitted curve in the direction sought with a large enough effect; inconclusive = small, poorly fitted or top-dose-only effect, or another doubt; inactive = no such curve, though single readings can be large; an effect the other way counts as inactive or inconclusive.

SMILES	ATXN2 expr inh	TGFb inhibitor	HepG2 viability	ATXN viability
COc1ccc(S(=O)(=O)N2c3ccc(Cl)cc3[C@@](O)(c3ccccc3Cl)[C@H]2C(=O)N2CCC[C@@H]2C(N)=O)cc1OC	–	·	·	–
CCCCOc1ccccc1C1CC(=O)Nc2ccc3ccccc3c21 (centres undefined)	·	?	11µM	·
Cc1cc(SC#N)cc(C)c1NC(=O)CCl	–	?	11µM	?
COc1cc(C)c(CN2CCC3(CCC(CNC(=O)c4ccnn4C)O3)CC2)cc1C (centres undefined)	·	·	·	–
Cc1csc(NC(=O)c2ccc3ccccc3n2)n1	–	–	–	–
Cc1nnc(N/N=C/c2ccc(-c3ccc(Br)cc3)o2)n1N	–	?	–	·
CC(C)Oc1ccc(CNC(=O)CC(c2ccccc2)c2cc(Cl)ccc2O)cc1 (centres undefined)	?	?	16µM	?
Cc1cc(C)c(S(=O)(=O)/N=C2/C=C(Sc3ncn[nH]3)C(=O)c3ccccc32)cc1C	14.1µM	0.891µM	1.78µM	22.4µM
Cc1cccc(-c2[nH]c(C(C)(C)C)nc2-c2ccc3c(c2)OCO3)n1	15.3µM	·	·	·
C=CCn1cccc(/C=C/C(=O)c2ccc(C(C)(C)C)cc2)c1=S	25µM	?	–	·
N#Cc1cccnc1N1CCN(C(=O)c2cccc3c2C(=O)c2ccc(-c4ccc(Cl)c(C(F)(F)F)c4)cc2S3(=O)=O)CC1	–	–	–	–
Cc1ccc(NC(=O)C(c2ccccc2)c2ccccc2)c(O)c1	–	15.8µM	–	–
CCOC(=O)c1cc(-c2ccccc2)n(CCCC(=O)Nc2ccc(CC)cc2)c1C	·	?	–	·
COc1ccc(C2NC(c3ccc4c(c3)OCO4)=CC(c3ccccc3O)N2)cc1OC (centres undefined)	·	–	–	·
CC(=O)c1cccc(-c2csc(N3CCC(C(N)=O)CC3)n2)c1	–	–	–	–
O=C1/C(=C/c2ccccc2)CCc2ccc(Cl)nc21	?	20µM	–	?
CN(c1ccccc1)S(=O)(=O)c1cccc(NC(=O)COc2ccccc2)c1	·	–	–	–
Cc1cccc(NC(=O)Cc2ccc(-n3c(C)nc4cccnc43)cc2)c1C	·	–	–	·
CCCCN(CCN(CCCC)C(=O)N1CCOCC1)C(=O)N1CCOCC1	–	·	·	–
COCc1nc2ccccc2n1Cc1ccc(C(C)(C)C)cc1	–	10µM	–	?
O/N=C(/CBr)c1ccc2ccccc2c1	·	–	–	·
O=[N+]([O-])c1ccc2c(c1)C(N1CCN(CCO)CC1)Cc1ccc(F)cc1S2 (centres undefined)	–	?	–	?
O=C(NCc1ccncc1)c1cnn(-c2nccc(-c3cccs3)n2)c1C1CC1	·	·	·	–
Cc1csc(NC(=O)c2cn3ccccc3n2)n1	4µM	–	–	–
COc1ccc(C(C)NCCC(c2ccc(OC(C)C)cc2)c2ccccc2OC)cc1 (centres undefined)	?	11µM	13µM	·
SMILES	ATXN2 expr inh	TGFb inhibitor	HepG2 viability	ATXN viability
c1ccc(Nc2c3c(nc4ccccc24)CCC3)cc1	–	?	–	–
OC[C@@H]1[C@@H](c2ccc(Cl)cc2)C(c2cccc(Cl)c2)=NN1c1ccccc1	?	11.2µM	12.6µM	·
CC(C)(C)c1ccc(-c2cc(-c3ccccc3O)[nH]n2)cc1	–	18µM	–	?
Cc1cc(Br)ccc1NC(=O)CNC(=O)Cn1ncc(Cl)c(Cl)c1=O	4.7µM	–	–	3.4µM
COC(=O)c1ccc(NC(=O)c2nc(SCc3ccccc3F)ncc2Cl)cc1	·	–	–	·
CSc1ccc(/C=C/C(=O)c2ccc(NC(=O)C(C)C)cc2)cc1	–	–	14.1µM	–
Cc1ccc(-n2nc3c(N4CCC(C(=O)NCc5cccc(F)c5)CC4)nnc(C)c3c2C)cc1	·	16µM	–	?
CCOC(=O)C(CN1CCCC1)c1ccccc1 (centres undefined)	–	–	–	–
CC(C)(C)N(Cc1ccc2c(c1)OCO2)C(=O)/C=C\S(=O)c1ccccc1 (centres undefined)	16µM	11µM	18µM	?
COc1ccc(Cn2cc3c(-c4ccc(F)cc4)nnc-3c3cc(OC)c(OC)cc32)cc1	31.6µM	–	–	–
COc1ccc(OCc2nc3ccccc3n2Cc2ccc(C(C)(C)C)cc2)cc1	–	16µM	–	–
COCC(=O)Nc1cc(C(=O)N2CCc3c(Cl)cccc3C2)c2c(c1)nc(-c1ccncc1)n2C	·	·	·	–
CCCCCCCCN(CCCCCCCC)c1ccc(/C=C/c2ccnc3ccccc23)cc1	·	–	–	·
CCOC(=O)c1ccc(NC(=S)N(CCCN2CCCCC2)Cc2ccco2)cc1	–	0.631µM	–	–
